{
  "source": "PubChem BioAssay (EPA / NIEHS)",
  "note": "Active and inactive are the calls of the source. How the source made its calls: active means hit-call score of the fitted dose curve at least 0.9, where 1 is the maximum; inconclusive means response in the unintended direction; inactive means score below 0.9.",
  "data": [
    {"target": "Estrogen receptor (Homo sapiens) (UniProt P03372)", "sequence (P03372 whole entry, looked up)": "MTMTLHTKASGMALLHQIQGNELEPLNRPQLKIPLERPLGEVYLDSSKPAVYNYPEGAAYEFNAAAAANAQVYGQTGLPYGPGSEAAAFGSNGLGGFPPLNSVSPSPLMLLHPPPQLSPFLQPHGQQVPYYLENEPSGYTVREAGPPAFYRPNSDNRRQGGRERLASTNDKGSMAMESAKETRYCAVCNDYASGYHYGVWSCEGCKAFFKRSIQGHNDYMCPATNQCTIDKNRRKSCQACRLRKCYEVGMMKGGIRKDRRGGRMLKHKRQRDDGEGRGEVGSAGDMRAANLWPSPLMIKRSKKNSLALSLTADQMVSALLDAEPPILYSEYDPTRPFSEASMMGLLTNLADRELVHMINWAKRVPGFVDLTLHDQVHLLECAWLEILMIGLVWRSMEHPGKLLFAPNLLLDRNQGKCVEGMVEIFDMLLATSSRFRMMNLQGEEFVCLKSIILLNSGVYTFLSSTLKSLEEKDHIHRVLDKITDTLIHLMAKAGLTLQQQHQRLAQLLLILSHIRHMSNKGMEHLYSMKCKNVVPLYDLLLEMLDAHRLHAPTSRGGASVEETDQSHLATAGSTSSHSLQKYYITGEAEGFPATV", "assay": "OT_ER_ERaERa_1440: Odyssey Thera (OT) 24-hour HEK293T Protein-Complementation Assay for Estrogen Receptor-alpha/-alpha Homodimer (AID 2283349);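 further: hits raise fluorescence above DMSO for agonists and antagonists alike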", "procedure": "OT_ER_ERaERa_1440 is a cell-based assay that uses HEK293T, a human kidney cell line, with measurements taken at 24 hours after chemical dosing in a 384-well plate.OT_ER_ERaERa_1440 is one of one assay component(s) measured or calculated from the OT_ER_ERaERa_1440 assay. It is designed to make measurements of protein fragment complementation, a form of binding reporter, as detected with fluorescence intensity signals by Protein-fragment Complementation technology.Data from the assay component OT_ER_ERaERa_1440 was analyzed into 1 assay endpoint. This assay endpoint, OT_ER_ERaERa_1440, was analyzed in the positive analysis fitting direction relative to DMSO as the negative control and baseline of activity. Using a type of binding reporter, measures of receptor for gain-of-signal activity can be used to understand the binding at the pathway-level as they relate to the gene ESR1. Furthermore, this assay endpoint can be referred to as a primary readout, because the performed assay has only produced 1 assay endpoint. To generalize the intended target to other relatable targets, this assay endpoint is annotated to the nuclear receptor intended target family, where the subfamily is steroidal.\nProtein-fragment complementation assay, or PCA, is a method for the identification and quantification of protein-protein interactions. In the PCA, the proteins of interest (\"bait\" and \"prey\") are each covalently linked to fragments of a third protein (e.g. DHFR, which acts as a \"reporter\"). Interaction between the bait and the prey proteins brings the fragments of the reporter protein in close proximity to allow them to form a functional reporter protein whose activity can be measured. The OT ER alpha / ER alpha assay is a homodimer PCA of the ligand binding domain (amino acids 310-547) of human ER alpha stably expressed in HEK293T cells. […] Fluorescent signal in the basal state of the assay is very low and is primarily punctuate and cytoplasmic. Modulation of this assay is quantified as an increase in mean fluorescence intensity in the nucleus (for agonists) or in the nucleus and cytoplasm (antagonists) relative to vehicle controls, and can be quantified on a high content imaging device or a laser scanning cytometer. The latter instrument is favored for this assay because of the rapid mode of data acquisition, the ability to acquire data from the entire cell population in a well (as opposed to a fraction of the well on the high content devices) and the larger dynamic range typically achieved with this instrument. To assess sensitivity of the ER alpha/ER alpha LBD assay to ligand, cells were treated with the ER agonist 17 beta-estradiol (E2) in 10-point concentration- response format for 24 hours and monitored response on a laser scanning plate cytometer (Acumen eX3; TTP Lab Tech).", "values": [
      {"smiles": "CC(C)(C)C(=O)C(Oc1ccc(Cl)cc1)n1cncn1", "note": "(stereo not given)", "outcome": "inactive"},
      {"smiles": "CC1(C)C(C(=O)OC(C#N)c2cccc(Oc3ccccc3)c2)C1(C)C", "note": "(stereo not given)", "outcome": "inactive"},
      {"smiles": "CCSC(=O)N1CCCCCC1", "outcome": "inactive"},
      {"smiles": "Cc1nc(N(C)C)nc(OC(=O)N(C)C)c1C", "outcome": "inactive"},
      {"smiles": "CCCN(CC)CC1COC2(CCC(C(C)(C)C)CC2)O1", "note": "(stereo not given)", "outcome": "inactive"},
      {"smiles": "CCOc1nc(F)cc2nc(S(=O)(=O)Nc3c(Cl)cccc3Cl)nn12", "outcome": "inactive"},
      {"smiles": "O=P(O)(O)CCCl", "outcome": "inactive"},
      {"smiles": "COP(=O)(OC)O/C(C)=C/C(=O)N(C)C", "outcome": "inactive"},
      {"smiles": "CS(=O)(=O)c1cc(C(F)(F)F)ccc1C(=O)c1cnoc1C1CC1", "outcome": "inactive"},
      {"smiles": "O=C(O)c1c(Cl)ccc2cc(Cl)cnc12", "outcome": "inactive"},
      {"smiles": "OC(c1ccc(Cl)cc1)(c1ccc(Cl)cc1)C(Cl)(Cl)Cl", "outcome": "inactive"},
      {"smiles": "O=c1n(Cl)c(=O)n(Cl)c(=O)n1Cl", "outcome": "inactive"},
      {"smiles": "COc1cc(Cl)c(OC)cc1Cl", "outcome": "inactive"},
      {"smiles": "CC(C)NC(=O)N1CC(=O)N(c2cc(Cl)cc(Cl)c2)C1=O", "outcome": "inactive"},
      {"smiles": "CN/C(=N\\[N+](=O)[O-])NCc1cnc(Cl)s1", "outcome": "inactive"},
      {"smiles": "CSC(=O)c1c(C(F)F)nc(C(F)(F)F)c(C(=O)SC)c1CC(C)C", "AC50": "47.1 µM (active)"},
      {"smiles": "CCCCOCN(C(=O)CCl)c1c(CC)cccc1CC", "outcome": "inactive"},
      {"smiles": "O=C(Nc1ccccc1-c1ccc(Cl)cc1)c1cccnc1Cl", "outcome": "inactive"},
      {"smiles": "CCOP(=O)(OCC)Oc1nc(Cl)c(Cl)cc1Cl", "outcome": "inactive"},
      {"smiles": "CNC(=O)Oc1cccc2ccccc12", "outcome": "inactive"},
      {"smiles": "CC(C)N1C(=O)N(c2ccccc2)CSC1=NC(C)(C)C", "outcome": "inactive"},
      {"smiles": "CCN(CC)c1nc(C)cc(OP(=S)(OC)OC)n1", "outcome": "inactive"},
      {"smiles": "N#Cc1c(Cl)cccc1Cl", "outcome": "inactive"},
      {"smiles": "CNC(=O)N(C)c1nnc(C(C)(C)C)s1", "outcome": "inactive"},
      {"smiles": "Cc1c(COC(=O)[C@@H]2[C@H](/C=C(\\Cl)C(F)(F)F)C2(C)C)cccc1-c1ccccc1", "outcome": "inactive"},
      {"smiles": "O=C1C2CC=CCC2C(=O)N1SC(Cl)(Cl)Cl", "note": "(stereo not given)", "outcome": "inactive"},
      {"smiles": "C=CCOC(=O)C(C)(C)OC(=O)c1cc(-n2c(=O)cc(C(F)(F)F)n(C)c2=O)ccc1Cl", "outcome": "inactive"},
      {"smiles": "Nc1c(Cl)c(Cl)nc(C(=O)O)c1Cl", "outcome": "inactive"},
      {"smiles": "Clc1nc(Cl)nc(Nc2ccccc2Cl)n1", "outcome": "inactive"},
      {"smiles": "COCC(=O)N(c1c(C)cccc1C)C(C)C(=O)OC", "note": "(stereo not given)", "outcome": "inactive"},
      {"smiles": "CC(C)=CC1C(C(=O)OCc2coc(Cc3ccccc3)c2)C1(C)C", "note": "(stereo not given)", "outcome": "inactive"},
      {"smiles": "COC(=O)NS(=O)(=O)c1ccc(N)cc1", "outcome": "inactive"},
      {"smiles": "CC1(C)C(C=C(Cl)Cl)C1C(=O)OC(C#N)c1cccc(Oc2ccccc2)c1", "note": "(stereo not given)", "outcome": "inactive"},
      {"smiles": "COCC(C)N(C(=O)CCl)c1c(C)csc1C", "note": "(stereo not given)", "outcome": "inactive"},
      {"smiles": "CCCCC(C#N)(Cn1cncn1)c1ccc(Cl)cc1", "note": "(stereo not given)", "outcome": "inactive"},
      {"smiles": "CC(C)C1(C)N=C(c2ncccc2C(=O)O)NC1=O", "note": "(stereo not given)", "outcome": "inactive"},
      {"smiles": "CN=C=S", "outcome": "inactive"},
      {"smiles": "Cn1c(-c2ccccc2)cc(-c2ccccc2)[n+]1C", "outcome": "inactive"},
      {"smiles": "CC1(C)CCC(=Cc2ccc(Cl)cc2)C1(O)Cn1cncn1", "note": "(stereo not given)", "outcome": "inactive"},
      {"smiles": "CCN(CC)C(=O)C(C)Oc1cccc2ccccc12", "note": "(stereo not given)", "outcome": "inactive"}
    ]}
  ]
}
